# Screens: PubChem, Broad Institute
# ALR inh = human ALR oxidase inhibition via reduced H2O2; purified ALR, DTT oxidation, H2O2 HRP-luminol luminescence; hit rate 3.8% among 290,000; P55789; inhibition, % (no concentration beside the values);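 active = mean replicate inhibition above about 79%, with every replicate also reaching it, limit read from the data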
# Target sequence (P55789 whole entry, looked up): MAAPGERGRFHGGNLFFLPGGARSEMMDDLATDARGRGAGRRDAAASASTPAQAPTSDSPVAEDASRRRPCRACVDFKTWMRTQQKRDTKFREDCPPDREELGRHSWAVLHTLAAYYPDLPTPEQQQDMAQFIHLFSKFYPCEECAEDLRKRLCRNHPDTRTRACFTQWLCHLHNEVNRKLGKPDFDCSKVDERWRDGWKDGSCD
# NSD2 HMT inh = blocks human histone methyltransferase NSD2 | O96028 | NSD2 peptide methylation, AlphaScreen, 120 min | inhibition, % at 12.5 µM | hit rate 0.54% among 310,000 | AID 743445; in the data active = inhibition above about 50%
# SUMO Mot1 rescue = blocks SUMOylation pathway, rescuing yeast Mot1-301 growth | S. cerevisiae Mot1-301 growth rescue, ATP luminescence, 38.5C; percent above DMSO median, 100 means doubled | growth rescue, % at 18.8 µM | hit rate 1% among 320,000;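 active = every valid replicate shows activation above 250% relative to neutral control wells; inactive = the rest, any valid replicate at or below 250%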;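 note: OY570 slx delta 5 strain wells were the positive control but not used for scaling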
# Casp6 inh = blocks human caspase-6 cleavage activity. inhibition, % at 12.5 µM. hit rate 0.53% among 350,000. AID 686996. P55212. purified caspase-6, Z-VEID-R110 cleavage fluorescence;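 active = mean inhibition across replicates at least about 35%, with every replicate also reaching that limit, limit read from the data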;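 note: 0% = median of neutral control wells and 100% = no fluorescence left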
# Target sequence (P55212 24-179 limits assumed): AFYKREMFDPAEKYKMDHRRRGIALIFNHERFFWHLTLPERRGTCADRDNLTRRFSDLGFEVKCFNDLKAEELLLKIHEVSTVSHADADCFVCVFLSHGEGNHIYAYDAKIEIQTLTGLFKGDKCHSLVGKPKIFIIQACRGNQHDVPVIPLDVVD
# Target sequence (P55212 194-293 limits assumed): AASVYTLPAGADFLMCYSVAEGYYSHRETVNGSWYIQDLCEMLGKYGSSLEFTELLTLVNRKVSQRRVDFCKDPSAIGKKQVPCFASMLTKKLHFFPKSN
# Glyco luc inh = N-linked glycosylation inhibition; D54 ERlucT glycosylation luciferase reporter, 24 h; percent of 100 nM tunicamycin response; hit rate 0.23% among 360,000; reporter increase, % at 12.5 µM;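 active = mean luciferase reporter signal, scaled so untreated is 0 and the glycosylation-blocking control 100, at or above a set limit in every replicate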;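 note: luciferase carries N-glycosylation sites so blocking glycosylation raises the light; 0% = median of neutral control wells and 100% = median of 100 nM tunicamycin wells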
# CDK5 p35 inh = blocks human CDK5/p35 kinase activity; Q00535+Q15078; Recombinant CDK5/p35, ADP-Glo luminescence, 60 min; inhibition, % at 10 µM; hit rate 0.01% among 330,000; AID 488839;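 active = highest replicate inhibition of at least 50% and at least 75% of replicates reaching 50%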;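 note: plate controls were DMSO neutral control for no effect and GW8510 at 10 µM for full effect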
# * marks the source's active call; other numbers are inactive results; / = no result given. The list is not random: actives were taken first. Their share in the collection is about 3.9%.
SMILES,ALR inh,NSD2 HMT inh,SUMO Mot1 rescue,Casp6 inh,Glyco luc inh,CDK5 p35 inh
Cc1ccc2nc(C)c(C(=O)N/N=C/c3cccc([N+](=O)[O-])c3)cc2c1,9,-2,9,/,-1,-2
CO[C@H]1CN(C)C(=O)c2ccc(NC(=O)C3CC3)cc2OC[C@@H](C)NC[C@@H]1C,/,/,/,1,/,/
CO[C@H](CN(C)S(=O)(=O)c1ccc(Cl)cc1)[C@H](C)CN(C(=O)Nc1ccccc1F)[C@@H](C)CO,/,/,/,-2,/,/
CN1C(=O)c2cc(NC(=O)c3ccccc3F)ccc2OC[C@H]2O[C@H](CC(=O)NCc3ccc4c(c3)OCO4)CC[C@@H]21,/,/,/,1,/,/
NS(=O)(=O)c1ccc(CCNC(=O)CSc2ccc3ccccc3c2)cc1,99*,0,21,0,-1,0
O=C(CSc1nc(O)cc(=O)n1-c1ccccc1)Nc1nc2ccccc2s1,99*,4,9,7,0,4
COc1cccc(N2CCN(S(=O)(=O)c3cccc4cccnc34)CC2)c1,94*,2,-28,-1,0,2
CCCCC(=O)NNC(=S)NC(=O)c1cccc([N+](=O)[O-])c1,98*,2,-12,/,2,3
Cc1[nH]c(SCC(=O)Nc2cc(C(N)=O)cc(C(N)=O)c2)nc1Cc1ccccc1,97*,2,-14,-3,-2,0
C[C@H](CO)N1C[C@H](C)[C@H](CN(C)C(=O)Nc2ccc(F)cc2)OCCCC[C@H](C)Oc2ccc(NS(C)(=O)=O)cc2C1=O,/,/,/,1,/,/
COc1ccccc1Nc1nnc(SCc2nnc(-c3cc(OC)c(OC)c(OC)c3)o2)s1,-6,3,127,/,2,-1
COc1ccccc1OCC(=O)N1CCCC(Nc2cccc(F)c2)C1 (stereo unspecified),-3,0,9,-3,-1,-1
Cc1cccc(-n2c(-c3ccncc3)n[nH]c2=S)c1,91*,0,2,/,1,1
COc1cccc(/C=C2\SC(=O)N(CCC(=O)NCCCn3ccnc3)C2=O)c1,11,18,3,-1,2,0
CCC(=O)N[C@H]1CC[C@@H](CCNS(=O)(=O)c2ccc(Cl)cc2)O[C@H]1CO,/,/,/,0,/,/
O=C(CCN1C(=O)NC2(CCCC2)C1=O)Nc1cccc(S(=O)(=O)N2CCOCC2)c1,0,-1,-4,42*,0,2
COc1ccc2c3c(n(C)c2c1)[C@@H](CO)N(Cc1cc(F)ccc1F)CC31CCN(C(C)=O)CC1,/,/,/,3,/,/
C[C@@H]1CN([C@H](C)CO)C(=O)c2cc(-c3cccnc3)cnc2O[C@H]1CN(C)C(=O)C1CCC1,/,/,/,0,/,/
NC(=S)NNC(=O)Nc1ccc(Cl)c(Cl)c1,94*,-1,3,/,-1,6
CN(C)CCCNC(=O)C[C@H]1CC[C@@H]2[C@H](COc3ccc(NS(C)(=O)=O)cc3C(=O)N2C)O1,/,/,/,0,/,/
COc1ccccc1NC(=O)CSc1nc2ncccc2[nH]1,-5,/,82,2,-2,-1
O=C(O)c1ccccc1NS(=O)(=O)c1cccc(-n2sc3ccccc3c2=O)c1,98*,21,-35,10,3,1
COC(=O)C[C@H]1C=C[C@@H](NS(=O)(=O)c2ccccc2F)[C@H](CO)O1,/,/,/,1,/,/
O=C(NCCCc1ccncc1)C1CCC(=O)N(Cc2ccc(Cl)cc2)C1 (stereo unspecified),-1,-2,-3,-8,0,-1
C[C@@H]1CN([C@@H](C)CO)S(=O)(=O)c2ccc(-c3ccccc3F)cc2O[C@H]1CN(C)Cc1ccncc1,/,/,/,0,/,/
SMILES,ALR inh,NSD2 HMT inh,SUMO Mot1 rescue,Casp6 inh,Glyco luc inh,CDK5 p35 inh
CCCNC(=O)CS(=O)Cc1nc(-c2cccc(OC)c2)oc1C (stereo unspecified),99*,/,10,0,1,1
CN1CCN(C(=O)c2cc3c(c(-c4cccc(-c5ccc(C(=O)N(C)C)cc5)c4)n2)[C@H](CCO)N([S@@](=O)C(C)(C)C)C3)CC1,/,/,/,2,/,/
CC(=O)N1CCN(c2ccc(NCc3cccc(C)c3)cc2)CC1,99*,/,-1,4,4,-3
CNC[C@H]1Oc2ccc(NC(=O)NC(C)C)cc2C(=O)N([C@@H](C)CO)C[C@H]1C,/,/,/,2,/,/
Cc1cc(C(=O)N2CCN(c3ccc(F)cc3)CC2)on1,97*,/,-1,0,0,-1
O=C1CS/C(=N/N=C\c2ccn[nH]2)N1,82*,-3,146,-4,-1,/
COc1ccc(S(=O)(=O)N(C)C[C@@H]2OCCCC[C@@H](C)Oc3ccc(NC(=O)Nc4c(C)noc4C)cc3C(=O)N([C@H](C)CO)C[C@H]2C)cc1,/,/,/,3,/,/
Cc1[nH]c2ccccc2c1/C=N\NC(=O)c1ccco1,58,0,2,-1,1,0
Cc1ccc2cc(N)ccc2n1,/,14,/,61*,5,0
O=S(=O)(c1cccc2cccnc12)N1CCOCC1,-5,-1,10,/,3,1
O=C(c1cccc(Cl)c1)C1CCCN(C(=O)c2ccoc2)C1 (stereo unspecified),37,0,-28,-3,1,-1
CCOC(=O)C1=C(O)/C(=C/c2ccc(OCC(=O)O)c(OC)c2)SC1=Nc1ccc(OCC)cc1,-4,6,10,37*,1,2
CC(C)(C)n1cnc2cc(NCc3ccccc3O)ccc21,99*,5,1,-4,0,0
Cc1cc(SCc2ccc(Cl)cc2Cl)nc(=O)[nH]1,98*,-3,11,0,1,-1
Cc1cccn2c(=O)nc(SCC(=O)Nc3cccc4ccccc34)nc12,85*,-1,20,2,-3,0
O=C(c1ccc(F)cc1)N(CC1CCC1)C[C@@H]1N[C@H](CO)[C@@H]1c1ccccc1,/,/,/,-7,/,/
N#Cc1cccc(-c2ccc([C@H]3[C@@H](CO)N[C@@H]3CNC(=O)C3CCCC3)cc2)c1,/,/,/,-2,/,/
COc1ccccc1OCCC(=O)N1CCN(c2ccccc2OC)CC1,82*,-1,39,2,1,1
COC(=O)CSc1nc2sc3c(c2c(=O)n1C1CCCCC1)CCN(C)C3,92*,/,-2,/,/,/
O=C(C1COc2ccccc2O1)N1CCN(c2nc3ccc([N+](=O)[O-])cc3s2)CC1 (stereo unspecified),-4,1,535*,1,3,0
O=c1c2oc3ccccc3c2[nH]c(=S)n1-c1ccccc1,92*,0,6,/,-10,1
CCNC(=O)Oc1ccc(-c2csnn2)cc1,99*,-2,1,-2,4,3
